Assay results: PubChem BioAssay (NCI)
This is part of a sample that, as a whole, favours compounds with a hit. Of some 83,000 tested, about 20% had one in any assay.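 The endpoint reported here, percent growth, reads 100 for growth as untreated, 0 for no net growth and -100 for all cells dead.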 Unmarked numbers belong to inactive results. The source made the active and inactive calls.

Tested on: OVCAR-8 ovarian
Experiment: NCI-60 one-dose screen, 48 h (100 = growth as untreated, 0 = no growth, -100 = all killed)
Conditions: 10 µM unless noted
Method: Growth inhibition of the OVCAR-8 human tumor cell line is measured as a screen for anti-cancer activity. Cells are grown in 96 well plates and exposed to the test compound for 48 hours. Compounds are tested at a single concentration, which is 10^-5 M for most compounds. The reported endpoint is percent growth (GI% or GIPRCNT), where numbers from 0 - 100% represent growth inhibition, and numbers from -100% - 0 represent cell death. For example, a value of 40 represents 60% growth inhibition. A value of 0 means no net growth occurred over the course of the experiment. A value of -40 indicates 40% of cells at the beginning of the experiment died by the end of the experiment. A value of -100 means all cells are dead at the end of the experiment.
NCI-60 Human Tumor Cell Lines Screen was performed using the standard one-dose NCI protocol, which is described in more detail at https://dtp.cancer.gov/discovery_development/nci-60/default.htm.
Compounds with GIPRCNT values below 10 were considered active. Activity score was based on GIPRCNT using the following formula: […]
Score is 0 for GIPRCNT values of 100 or above, 50 for GIPRCNT values of 0, and 100 for GIPRCNT values of -100.

Compared with C/C=C/C(N)=O, CCOC(=O)CC(C)=N is higher in growth: 106% for the first, 108% for the second.

Compared with Cn1cc(-c2nc(-c3c[nH]c4ccccc34)cs2)c2cccnc21, COc1ccc(-c2cc(C(=O)N=Nc3c(O)[nH]c4ccccc34)no2)cc1 is higher in growth: 37.9% for the first, 103% for the second.

First: CC(C)[C@@H]1CC[C@]2(C(=O)NCCCCN=C(N)N)CC[C@]3(C)[C@H](CC[C@@H]4[C@@]5(C)CCC(=O)C(C)(C)[C@@H]5CC[C@]43C)[C@@H]12
Second: C=C1CC[C@@H]2[C@](C)(COC(C)=O)[C@H](OC(C)=O)CC[C@@]2(C)[C@@H]1CC(Nc1ccc(S(=O)(=O)Nc2nc(C)cc(C)n2)cc1)C1=CCOC1=O (stereo not given in full)
The growth of the first is higher: 70.2% for the first, 62% for the second.

First: COc1ncc(-c2ccc3ncnc(Nc4cccc(Cl)c4)c3c2)cc1NS(C)(=O)=O
Second: CCOC(=O)c1cnc2ccc(Br)cc2c1Nc1cccc(S(=O)(=O)NC)c1
The growth of the first is lower: 45.5% for the first, 101% for the second.

Compared with N#Cc1c(N)nc(N)nc1Nc1ccc(Br)cc1, Nc1cccc(NC(=O)C(=O)Nc2cccc(N)c2)c1 is lower in growth: 101% for the first, 94.8% for the second.

First: COc1cc(C#N)cc(OC)c1OCCN(CCOc1c(OC)cc(C#N)cc1OC)S(=O)(=O)c1ccc(C)cc1
Second: Cc1ccc2c(c1)C(=O)/C(=C/c1ccc(OCC(=O)c3ccccc3)cc1)O2
The growth of the first is lower: 54.1% for the first, 106% for the second.

Going from NC1=CC(=O)C(=O)c2ccccc21 to NC1=CSC2=N/C(=C\c3ccc(Cl)cc3)C(=O)N12, the growth rises from 64.2% to 72.3%.

First: CN(CC(=O)N(Cc1ccc(C2CCCCC2)cc1)c1ccc(C(=O)NO)cc1)S(=O)(=O)c1c(F)c(F)c(F)c(F)c1F
Second: O=C(CN1CCN(c2cc3c(cc2F)c(=O)c(C(=O)O)cn3C2CC2)CC1)Nc1nc(-c2ccccc2)cs1
The growth of the first is lower: 49.8% for the first, 52.1% for the second.

Compared with COc1ccccc1-c1ccc2c(N)c(C(=O)c3ccc4c(c3)OCO4)sc2n1, COc1ccc(C2CC(=O)Nc3c2c(C)nn3-c2nc3ccccc3[nH]2)cc1 (stereo not given) is higher in growth: 73.8% for the first, 108% for the second.

First: Clc1ccc(-c2nnc(COc3ccccc3Cl)o2)cc1
Second: C(=N\Nc1nnn(Cc2ccccc2)n1)/c1ccccc1
The growth of the first is higher: 76.6% for the first, 39.8% for the second.

Going from Nc1cc(-c2nc3sccn3c2-c2ccnc(NCCCNS(=O)(=O)c3ccc(F)cc3)n2)ccc1F to O=[N+]([O-])c1cccc(-c2nc3sccn3c2-c2ccnc(NCCCNS(=O)(=O)c3ccc(Br)cc3)n2)c1, the growth falls from 46.5% to 28.2%.

Going from CN1CCN(Cc2ccc(NC(=O)c3cncc(C#Cc4cncc5nccnc45)c3)cc2C(F)(F)F)CC1 to COc1ccc2nc3cc(Cl)ccc3c(N3CCN(c4nccc(Nc5ccc(Cl)cc5)n4)CC3)c2c1, the growth rises from 62.1% to 80.7%.

Going from COc1ccc(/C=c2/c(=O)[nH]c3nc4sc(C)c(C)c4c(=O)n23)cc1 to COc1ccc(/C=N\NC(=O)c2ccncc2)cc1O, the growth rises from 77.8% to 98.5%.

First: C=C1C(=O)O[C@H]2[C@H]1CC/C(Cn1cc(Cn3ccc4ccccc43)nn1)=C\CC[C@@]1(C)O[C@@H]21
Second: O=c1c(/C=C/c2ccco2)nnc(SCCN2CCOCC2)n1/N=C/c1ccc([N+](=O)[O-])cc1
The growth of the first is lower: 11% for the first, 94% for the second.

Compared with CCCN(CCC)CN(CCC)CCC, CCOC(=O)CC(=O)c1c(C)cc(C)cc1C is lower in growth: 105% for the first, 102% for the second.

First: COC1C/C(=N\O)C2OC(c3ccccc3)OCC2O1 (stereo not given)
Second: O=C1CC(c2nc3ccccc3s2)CN1C1CCCCC1 (stereo not given)
The growth of the first is higher: 114% for the first, 95.4% for the second.

First: COc1cc(-c2cnc3nonc3n2)c(OC)c2c1OCO2
Second: OC(c1cccc(C(F)(F)F)c1)c1cnccc1NC1CCCCCC1 (stereo not given)
The growth of the first is higher: 97.8% for the first, 58.2% for the second.

Cc1ccc(-c2nc(/C=N/Nc3cc(C)nc4ccc(Br)cc34)c(C)o2)cc1 was tested, and the growth was -63.5% (active).
With COc1cnc2c(c1)C(=O)c1c-2n(CCCN2CCCC2)c(=O)c2cc([N+](=O)[O-])ccc12 the growth was -37.2% (active).
For COc1cnc2c(c1)C(=O)c1c-2n(CCCN2CCN(C)CC2)c(=O)c2cc([N+](=O)[O-])ccc12, the growth was -21.9% (active).
O=C1c2cccnc2C(=O)c2c1c(C(=O)OCCN1CCOCC1)c1ccccn21 was tested, and the growth was 9.13% (active).
CCN(CC)CCCC(C)N/C(=C1\C(=O)NC(=O)\C1=C(/NC(C)CCCN(CC)CC)c1cccc(OC)c1)c1cccc(OC)c1 (stereo not given) was tested, and the growth was 5.58% (active).
O=C1c2cc3c(cc2-c2c1c1cc(Cl)c(Cl)cc1c(=O)n2C[C@H](O)CO)OCO3 was tested, and the growth was -20.2% (active).
